A selection: hits, their analogues and other compounds. The true share with any hit is near 3.5%.
GPR151 ag = human GPR151 activation; 1% of 650,000 active; activation, % at 11.2 µM; AID 1508602; PathHunter beta-arrestin GPR151 cells, luminescence; Q8TDV0; in the data active means activation above about 4.9%;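 further: 0% = median of compound wells and 100% = cells with positive control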
FBW7 act = activators of human E3 ligase FBW7; Q969H0; AlphaScreen FBW7–phospho-cyclin E peptide binding, activator screen; normalized activity (activation), % at 26.1 µM; 0.13% of 650,000 active; in the data active means normalized activity above about 1.9%;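 further: purified mutant Fbw7 with reduced substrate affinity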
MITF inh = blocks human microphthalmia-associated transcription factor; O75030; AlphaScreen MITF homodimerization, bead proximity signal; inhibition, % at 2.6 µM; 0.91% of 650,000 active; AID 1259374; in the data active means inhibition above about 50%;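 further: 0% = vehicle wells with protein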
TEAD-YAP inh = TEAD-YAP interaction inhibition | inhibition, % at 9.12 µM | HEK-TIYL cells, TEAD-Gal4/YAP UAS-luciferase luminescence | 1.4% of 640,000 active; in the data active means inhibition above about 32%;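 further: 0% = median of test compound wells and 100% = reference inhibitor wells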
GPR151 confirm = confirmation of human GPR151 activators | AID 1508609 | shares compounds with GPR151 ag | 6,700 tested, under 10 active | activation, % at 11.2 µM | GPR151 PathHunter beta-arrestin cells, luminescence, 90 min; % of EA-reagent control over plate median;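 active means mean percent activation across replicates above the confirmation screen cutoff of 4.91%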
GPR119 counter = GPR119 activation, counter-screen for GPR151 activators; shares compounds with GPR151 ag; GPR119 PathHunter beta-arrestin cells, luminescence, 90 min; 0 = compound-well median, 100 = enzyme-acceptor control; activation, % at 11.2 µM; 0.3% of 6,700 active; AID 1508611;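 active means mean percent activation in the counterscreen above 29.09%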;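 further: counterscreen on off-target GPR119 to flag nonselective hits from the GPR151 activator screen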
Target sequence (Q8TDV5 whole entry, looked up): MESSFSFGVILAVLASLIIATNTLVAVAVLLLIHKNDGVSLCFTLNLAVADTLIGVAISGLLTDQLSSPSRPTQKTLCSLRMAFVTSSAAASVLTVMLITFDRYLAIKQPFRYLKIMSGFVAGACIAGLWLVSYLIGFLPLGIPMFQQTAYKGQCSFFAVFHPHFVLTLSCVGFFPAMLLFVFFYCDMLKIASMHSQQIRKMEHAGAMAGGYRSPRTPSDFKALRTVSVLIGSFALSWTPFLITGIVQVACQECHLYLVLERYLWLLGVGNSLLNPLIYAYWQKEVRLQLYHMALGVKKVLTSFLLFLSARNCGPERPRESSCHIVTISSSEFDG
The depositor's hits bear a star; x = no result shown.

SMILES	GPR151 ag	FBW7 act	MITF inh	TEAD-YAP inh	GPR151 confirm	GPR119 counter
CCOC(=O)c1sc2nc(N)c(C#N)c(-c3ccc(Cl)cc3)c2c1N	6.6*	-0.1	-1.5	1.6	0.3	-12.3
CCn1c(SCC(=O)N2CCCC2)nnc1-c1c[nH]c2ccccc12	0.3	-0.2	-6.7	0.7	x	x
Cn1c(SCC(=O)Nc2ccccc2Cl)nc2ccccc2c1=O	-0.4	0.0	3.5	-4.2	x	x
CCN1CCc2c(sc(NC(=O)c3ccc(S(=O)(=O)N4CCCC(C)C4)cc3)c2C(=O)OC)C1 (stereo not given)	5.3*	0.0	7.9	2.1	2.3	15.1
CCC(=O)NCCSc1ncc(-c2ccccc2)[nH]1	5.2*	0.3	5.4	-13.8	-0.8	-2.4
COc1cc(/C=C2\C(=O)N(c3ccc(C(=O)OC(C)C)cc3)N=C2C)ccc1O	-0.6	0.0	2.0	-13.6	x	x
O=[N+]([O-])c1ccc(CSc2nnc(Cc3ccccc3)o2)cc1	0.3	0.0	14.2	11.0	x	x
CCOC(=O)c1c(-c2ccc(C)cc2)csc1NC(=O)CC	5.1*	0.3	-17.9	12.4	-0.8	-13.4
COc1ccc(-c2cc(-c3ccccc3)c(C#N)c(SCC(O)CS(=O)c3ccc(C(C)(C)C)cc3)n2)cc1 (stereo not given)	-0.1	0.2	2.6	-4.5	x	x
CCCOC(=O)c1ccc(NC(=O)c2ccc(C(C)(C)C)cc2)cc1	-0.2	-0.1	11.5	-57.9	x	x
O=C(O)C1CCCN1C(=O)NC1CCCCC1 (stereo not given)	4.9*	0.1	12.1	-0.3	0.3	1.5
Nc1ccc(C(=O)Nc2ccc(Oc3cccc(Oc4ccc(NC(=O)c5ccc(N)cc5)cc4)c3)cc2)cc1	6.1*	-0.1	7.0	-0.3	-1.4	-13.5
CC1=C(C)CC2C(=O)N(c3ccc(Cl)c(Cl)c3)C(=O)C2C1 (stereo not given)	1.4	0.1	-3.5	0.5	x	x
CCOc1ccc2nc(N3CCN(C(=O)C(C)C)CC3)sc2c1	1.0	0.0	12.8	-11.2	x	x
O=C(Nc1ccccc1)N[C@H]1C[C@H]2C(=O)N3CCC[C@@H]3C(=O)N2C1	10.2*	1.2	14.6	-15.4	1.6	19.2
COCCCN1C(=O)c2ccc(C(=O)Oc3ccc(C(C)(C)C)cc3)cc2C1=O	5.2*	0.5	8.0	3.0	0.6	-3.3
CNCc1ccc(-c2ccc(Br)cc2)o1	-0.2	0.0	11.1	-3.1	x	x
CCCS(=O)(=O)N1CCC(C(=O)NC(C)C)CC1	0.0	0.0	-1.7	-4.8	x	x
COc1ccc(NC(=O)CCN2C(=O)c3cccc([N+](=O)[O-])c3C2=O)c(OC)c1	-1.9	0.2	9.7	-6.4	x	x
c1ccc(CN2CCC(Nc3ncnc4nc(Nc5ccc(N6CCOCC6)cc5)[nH]c34)CC2)cc1	0.1	-0.3	9.0	2.9	x	x
c1cnc2ccc(Nc3nc(NC4CC4)c4ncn(-c5ccsc5)c4n3)cc2c1	1.3	-0.2	18.3	8.7	x	x
CC(C)n1c(Nc2ccnn2C)nc2c(Nc3ccc(N4CCOCC4)cc3)ncnc21	5.5*	0.1	13.2	-4.8	0.4	-2.8
Cc1cc([N+](=O)[O-])ccc1NC(=S)NC(=O)COc1ccccc1	7.3*	0.0	2.6	7.4	0.5	12.4
CCC(=O)N(CCO)Cc1cc2c(C)cc(C)cc2[nH]c1=O	0.5	0.2	7.9	-13.0	x	x
COc1ccccc1CN1CCC(N2CCN(C)CC2)CC1	0.4	-0.1	46.1	9.7	x	x
SMILES	GPR151 ag	FBW7 act	MITF inh	TEAD-YAP inh	GPR151 confirm	GPR119 counter
Cc1ccc2c(c1)CN(CC(=O)NCc1cc(-c3ccccc3)n[nH]1)CC(C)O2 (stereo not given)	5.2*	0.0	5.6	-1.6	0.6	6.6
COCCNC(=S)N/N=C/c1cc(OC)c(OC)cc1OC	2.7	-0.3	1.2	-0.9	x	x
CCCCOCC(O)Cn1c2ccccc2c2ccccc21 (stereo not given)	-2.1	-0.5	6.2	-5.6	x	x
COC(=O)C(C)n1c(=O)c2c(nc3n(-c4cc(C)cc(C)c4)c(C)c(C)n23)n(C)c1=O (stereo not given)	0.4	0.0	-11.2	11.6	x	x
Cc1ccc(-n2c(=S)sc3c(=O)n(-c4ccccc4)c(SCC(=O)Nc4nccs4)nc32)c(C)c1	1.3	0.0	-3.5	-11.0	x	x
CCOc1cc(-c2nnc(SCC(=O)NCc3ccc(C)cc3)nc2-c2ccc(OC)c(OCC)c2)ccc1OC	0.1	-0.4	-5.6	11.2	x	x
Cc1ccc(O)c(/C=N/NC(=O)c2cccc(F)c2)c1	-0.6	0.6	19.4	-52.7	x	x
O=C(NCc1ccc(Cl)cc1)C1C2C=CC3(CN(Cc4ccccc4)C(=O)C13)O2 (stereo not given)	5.1*	-0.1	3.9	1.7	2.2	17.4
CSc1ncccc1C(=O)OCCOc1ccc(Br)cc1	6.3*	0.4	-16.7	-2.0	-0.2	-2.9
CCOC(=O)C1CCN(C(=O)C(C)(C)Oc2ccc(Cl)cc2)CC1	5.7*	0.3	-1.4	-2.0	0.3	7.3
Cc1ccc(C(=O)Oc2coc(CSc3nccn3C)cc2=O)cc1C	1.3	-0.2	-6.0	-11.2	x	x
Cc1cc(NC(=O)C(C)n2cc([N+](=O)[O-])cn2)ccc1Br (stereo not given)	5.2*	-0.2	10.5	-3.1	1.3	9.5
Cc1ccc(Nc2nnc(SCC(=O)N3CCCC3)s2)cc1	5.6*	0.2	-17.1	1.6	-0.3	-11.9
O=C(CCC1CCCCC1)NNC(=O)c1cnccn1	6.5*	-0.2	7.1	-2.6	-0.4	-1.1
NC1=NC(=O)C(CC(=O)Nc2ccc3ccccc3c2)S1 (stereo not given)	0.8	-0.1	-1.7	11.7	x	x
O=C(CN1c2cccc3cccc(c23)S1(=O)=O)Nc1ccc(Br)cc1F	7.1*	0.0	-8.6	8.2	0.6	8.8
Oc1ccc(-c2nc(-c3cccc(C(F)(F)F)c3)c(-c3ccccc3)[nH]2)cc1	5.8*	0.2	6.7	11.6	-0.3	-3.9
COC(=O)c1sc(S(=O)(=O)N2CCCC2)c(C(=O)OC)c1C	-0.8	-0.1	4.2	-11.1	x	x
CCC(C)Nc1c([N+](=O)[O-])cc(C(=O)O)cc1[N+](=O)[O-] (stereo not given)	0.2	0.2	5.6	3.5	x	x
CC(=O)Cn1c(CN(C)C)nc2ccccc2c1=O	-1.9	-0.1	-2.5	-1.9	x	x
CC(C)(C)c1ccc(OCCCC(=O)Nc2sc3c(c2C(N)=O)CCCC3)cc1	6.5*	-0.1	12.5	0.5	-0.3	7.8
N/C(=N\S(=O)(=O)c1ccccc1[N+](=O)[O-])c1ccccc1	-0.6	0.3	40.4	3.7	x	x
CCN(CC)C(=O)CN(c1cccc(OC)c1)S(C)(=O)=O	12.3*	0.1	-0.6	1.6	0.5	-5.7
CC(C)c1nc(CNc2nc3nonc3nc2N(C)C)cs1	6.8*	0.1	15.0	3.4	-1.0	-8.3
O=C(CN1C(=O)CCC1=O)Nc1ccc(Cl)c(C(F)(F)F)c1	6.6*	-0.2	0.6	-5.0	0.5	5.8
COc1ccc(N2CCN(Cc3cccc(OC)c3OC)CC2)cc1	-0.2	0.0	31.2	-7.6	x	x

Source: PubChem BioAssay
